# Results filed as inconclusive are left out. Calls of active or inactive are those of the source. The call rests on the fitted dose curve; in most records, active means well fitted cell-killing curve with a large enough effect; inconclusive means small, poorly fitted or top-dose-only effect, or effect the other way; inactive means no such curve, though single readings can be large or run the other way.
# Assay: Quantitative High-Throughput drug screen in 47 multiple myeloma cell lines against the NCATS MIPE library collection: OPM2_DSMZ cell viability assay (AID 1919872); further: nearly all actives have a fitted effect of over 30% in size
# Conditions: OPM2 myeloma viability, CellTiter-Glo ATP luminescence, 48 h; series mostly up to 45.8 µM; viability (% of DMSO): at the top concentration
# Description: PI: Beverly A. Mock Ph.D.
# Laboratory of Cancer Biology and Genetics,
# Center for Cancer Research, National Cancer Institute,
# National Institute of Health, Bethesda, Maryland
# Drug resistance and disease progression are common in multiple myeloma (MM) patients, underscoring the need for new therapeutic combinations. […] We hypothesized that effective combinations would reduce MYC expression and enhance p16 activity. […] These preclinical data identify potentially useful drug combinations for evaluation in drug-resistant MM and reveal potential mechanisms of combined drug sensitivity.
# Described herein is the primary MIPE qHTS used to cherrypick compounds. Validated compounds were then further tested for potential synergistic activiy.
# [1] Peat TJ, Gaikwad SM, Dubois W, Gyabaah-Kessie N, Zhang S, Gorjifard S, Phyo Z, Andres M, Hughitt VK, Simpson RM, Miller MA, Girvin AT, Taylor A, Williams D, D'Antonio N, Zhang Y, Rajagopalan A, Flietner E, Wilson K, Zhang X, Shinn P, Klumpp-Thomas C, McKnight C, Itkin Z, Chen L, Kazandijian D, Zhang J, Michalowski AM, Simmons JK, Keats J, Thomas CJ, Mock BA. Drug combinations identified by high-throughput screening promote cell cycle transition and upregulate Smad pathways in myeloma. Cancer Lett. 2023 Aug 1;568:216284. doi: 10.1016/j.canlet.2023.216284. Epub 2023 Jun 24. PMID: 37356470; PMCID: PMC10408729.
# SEQUENCE No. (e.g., 1, 2, 3, etc.); […] (e.g., Cells, Incubation, Reagent, etc.); VALUE and DESCRIPTION.
# 1; Cells; 5 uL; white, solid bottom 1536-well Greiner assay plate.
# 2; Compounds; 23 nL; Kalypsis pin tool (Wako USA) equipped with a 1536-well pin head to transfer to the assay plates.
# 3; Incubation; 48 hours; 37C incubation.
# 4; Reagent;5uL; CellTiter Glo (Promega).
# 5; Detector; 425V; Luminescence; Viewlux PerkinElmer.
# NOTES (numbers refer to Sequence numbers above)
# 1. The cell-based screening methods employed in this study were like those previously published. Briefly, the corresponding myeloma cell lines were screened in 1,536-well plates with 500 cells, 5-uL per well for inhibition of cell viability (assessed by measuring ATP levels with CellTiterGlo).
# 2. NCATS MIPE 4.0 library of approved and investigational drugs were added using the Kalypsis pin tool. Wells treated with DMSO only for 100% viability and media only wells for 0% viability were used as controls.
# 3. The assay plates were covered and incubated for 48 hours in a 37C, 5% CO2 incubator with controlled humidity.
# 4. After 48 hours, CellTilter-GloTM luminescent substrate mix (Promega) reagent was added to the assay plate and plates we incubated for 5 min at room temperature.
# 5. Signal was measured as median relative luminescence units on a ViewLux (PerkinElmer) multiplate reader.
# [1] Heske CM, Davis MI, Baumgart JT, Wilson K, Gormally MV, Chen L, Zhang X, Ceribelli M, Duveau DY, Guha R, Ferrer M, Arnaldez FI, Ji J, Tran HL, Zhang Y, Mendoza A, Helman LJ, Thomas CJ. Matrix Screen Identifies Synergistic Combination of PARP Inhibitors and Nicotinamide Phosphoribosyltransferase (NAMPT) Inhibitors in Ewing Sarcoma. Clin Cancer Res. 2017 Dec 1;23(23):7301-7311. doi: 10.1158/1078-0432.CCR-17-1121. Epub 2017 Sep 12. PMID: 28899971; PMCID: PMC6636827.
# Potency means the concentration at half of the fitted maximal effect.
SMILES,viability (% of DMSO),Potency
CC1(C)O[C@H]2C[C@@H]3[C@H]4CCC5=CC(=O)C=C[C@]5(C)[C@@]4(F)[C@@H](O)C[C@]3(C)[C@]2(C(=O)CO)O1,109% (inactive),
CC1(C)S[C@H]2[C@H](NC(=O)[C@@H](N)c3ccc(O)cc3)C(=O)N2[C@@H]1C(=O)O,98.3% (inactive),
Nc1nc(F)nc2c1ncn2[C@@H]1O[C@H](COP(=O)(O)O)[C@@H](O)[C@H]1O,105% (inactive),
COc1ccc(-c2cc(=O)c3c(O)cc(O)cc3o2)cc1O,107% (inactive),
N#CC(=C(N)Sc1ccccc1N)C(C#N)=C(N)Sc1ccccc1N,96.3% (inactive),
NC[C@@H]1O[C@@H](O[C@H]2[C@@H](O)[C@H](O[C@@H]3[C@@H](O)[C@@H](N)C[C@H](N)[C@H]3O[C@H]3O[C@H](CN)[C@@H](O)[C@@H](O)[C@H]3N)O[C@H]2CO)[C@H](N)[C@@H](O)[C@@H]1O,114% (inactive),
COc1cc(Nc2ncc(F)c(Nc3ccc4c(n3)NC(=O)C(C)(C)O4)n2)cc(OC)c1OC,,5.9 µM (active)
CC(C)(C)C(=O)Oc1ccc2c(c1)nc(NC(=O)c1cccc([N+](=O)[O-])c1)n2CCCO,109% (inactive),
N[C@H](CSC(c1ccccc1)(c1ccccc1)c1ccccc1)C(=O)O,,20.9 µM (active)
COc1ccc2cccc(CCNC(C)=O)c2c1,102% (inactive),
C=C1C(=O)[C@@]23C(CC[C@@H]1[C@H]2O)[C@@]12CO[C@]3(O)[C@@H](O)[C@@H]1C(C)(C)CC[C@@H]2O (stereo not given in full),,7.43 µM (active)
Nc1ncnc2c1ncn2[C@@H]1O[C@H](CO)C[C@@H]1O,97.1% (inactive),
NC(=O)c1cccc2[nH]c(-c3ccc([C@H]4CCCN4)cc3F)nc12,89% (inactive),
Cn1cc(C=C2C(=O)Nc3cccnc32)c2ccccc21,82% (inactive),
Nc1ncnc2c1ncn2[C@@H]1O[C@@H](CO)[C@H](O)[C@H]1O,101% (inactive),
CNC(=O)c1ccc2cc(C3(O)CCn4cncc43)ccc2c1 (stereo not given),91.4% (inactive),
c1ccc2c(Cc3c[nH]c4ccccc34)c[nH]c2c1,,26.4 µM (active)
CCOC1OC(=O)C[C@H]1NC(=O)[C@@H]1CCCN1C(=O)[C@@H](NC(=O)c1ccc(N)c(Cl)c1)C(C)(C)C (stereo not given in full),80% (inactive),
N#CC1(c2ccc(NC(=O)c3cccnc3NCc3ccncc3)cc2)CCCC1,87.5% (inactive),
O=c1c(-c2ccc(O)cc2)coc2cc(O[C@@H]3O[C@H](CO)[C@H](O)[C@H](O)[C@H]3O)ccc12,122% (inactive),

SMILES,viability (% of DMSO),Potency
COc1ccc(-c2nc(N3CCOCC3)c3sc(CN(C)c4ncc(C(=O)NO)cn4)cc3n2)cn1,,0.0021 µM (active)
COc1cccc(-c2cc(=O)c3ccccc3o2)c1N,98.5% (inactive),
CCC(CC)[C@H](NC(C)=O)[C@@H]1[C@H](O)[C@@H](C(=O)O)C[C@@H]1N=C(N)N,102% (inactive),
Cc1cccc(Nc2nc(-c3ccncc3)cs2)c1,,10.5 µM (active)
CN[C@@H](C)C(=O)N[C@H]1CN(C(=O)CC(C)C)CC[C@H]2CC[C@@H](C(=O)NC(c3ccccc3)c3ccccc3)N2C1=O,81.3% (inactive),
CN1C[C@H]2c3ccccc3Oc3ccc(Cl)cc3[C@@H]2C1,100% (inactive),
O=c1cc(-c2ccccc2)oc2cc(O)cc(O)c12,86.6% (inactive),
O=C(Nc1ccccc1Br)N[C@@H]1CCN(c2ccc(C(F)(F)F)cn2)C1,101% (inactive),
CC(C)(Cc1ccc2ccccc2c1)NC[C@@H](O)COc1cccc(Cl)c1C#N,106% (inactive),
CC(C)(C)OC(=O)N[C@H]1CCCCCC=C[C@@H]2C[C@@]2(C(=O)NS(=O)(=O)C2CC2)NC(=O)[C@@H]2C[C@@H](OC(=O)N3Cc4cccc(F)c4C3)CN2C1=O,86.2% (inactive),
Cc1ccc(/C=N/NC(=O)c2ccccc2Oc2ccccc2)o1,,20.9 µM (active)
CC(C)(C)COc1ccc(-n2cc(C(=O)O)cn2)cc1C#N,101% (inactive),
OC[C@H]1O[C@@H](n2cnc3c2NC=NC[C@@H]3O)C[C@H]1O,101% (inactive),
COc1cc2ncnc(-n3nc(-c4ccccn4)nc3N)c2cc1OC,87.2% (inactive),
CN(C)CCC=C1c2ccccc2COc2ccc(CC(=O)O)cc21,115% (inactive),
CCOC(=O)O[C@]1(C(=O)OCCl)CC[C@@H]2[C@H]3CCC4=CC(=O)C=C[C@]4(C)[C@@H]3[C@@H](O)C[C@@]21C,98.4% (inactive),
O=c1cc(CN2CCOCC2)occ1OCCCCCSc1ccnc2cc(C(F)(F)F)ccc12,,11.8 µM (active)
Cc1nc(N)sc1-c1ccnc(Nc2ccc(N3CCOCC3)cc2)n1,,11.8 µM (active)
COc1ccc2c3c1OC1C[C@@H](O)C=C[C@@]31CCN(C)C2 (stereo not given in full),100% (inactive),
O=C(Nc1c(Cl)cncc1Cl)c1ccc(OC(F)F)c(OCC2CC2)c1,94.4% (inactive),
